Each structure is given as a SMILES string. Compounds without any hit were thinned out: in the full panel of roughly 83,000, 20% have a hit.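 Assay: single dose, 48 h. Readout: percent growth (0 = no net growth; negative = cell death). Active: <10.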 A number with no mark means an inactive call. The source made the active and inactive calls.

Among the data in PubChem BioAssay (NCI) are growth values, retold here.

Among the test systems are SR leukemia; RPMI-8226 leukemia; OVCAR-8 ovarian; OVCAR-5 ovarian; OVCAR-4 ovarian; SK-OV-3 ovarian; IGROV1 ovarian; OVCAR-3 ovarian; HS 578T breast; NCI/ADR-RES ovarian.
Test in all cases: NCI-60 one-dose screen, 48 h (100 = growth as untreated, 0 = no growth, -100 = all killed)
Holding throughout (conditions): 10 µM unless noted

Turning to `CC(=C(c1ccc(OCCN2CCCC2)cc1)c1ccc(OCCN2CCCC2)cc1)c1ccc(Cl)cc1`, the growth was -45.8% (active) in the experiment on SR leukemia; -54.8% (active) in the experiment with RPMI-8226 leukemia; -6.74% (active) with OVCAR-8 ovarian; -16% (active) in the experiment with OVCAR-5 ovarian; -11.2% (active) with OVCAR-4 ovarian; 85.8% in the experiment on SK-OV-3 ovarian. Further, the growth was -50.7% (active) in the experiment with IGROV1 ovarian, -20.8% (active) with OVCAR-3 ovarian, -31.2% (active) with HS 578T breast and -12% (active) with NCI/ADR-RES ovarian.
`Cn1cc(-c2nnc(N)nc2-c2c[nH]c3ccc(Br)cc23)c2cc(Br)ccc21`: the growth in the experiment on SR leukemia was 78.4%; with RPMI-8226 leukemia it was 109%; with OVCAR-8 ovarian, 104%; in the experiment with OVCAR-5 ovarian it was 120%; with OVCAR-4 ovarian it was 98.6%; in the experiment with SK-OV-3 ovarian, 111%. Besides, the growth was 107% in the experiment on IGROV1 ovarian, 108% with OVCAR-3 ovarian, 91.4% in the experiment on HS 578T breast and 110% with NCI/ADR-RES ovarian.
As to `COC(=O)c1ccc(NC2=C(Cl)C(=O)C(C)=C(C)C2=O)cc1`, the growth with SR leukemia is 13.6%; in the experiment with RPMI-8226 leukemia, 36.5%; in the experiment on OVCAR-8 ovarian it was 77.9%; with OVCAR-5 ovarian it was 90.9%; with OVCAR-4 ovarian it was 32.4%; with SK-OV-3 ovarian, 86.2%. The growth was 70.4% in the experiment on IGROV1 ovarian, 30.1% with OVCAR-3 ovarian, 77.1% with HS 578T breast and 65.2% in the experiment with NCI/ADR-RES ovarian.
With `Cn1cc(-c2nc(N)nnc2-c2c[nH]c3ccc(Br)cc23)c2cc(F)ccc21`, the growth in the experiment with SR leukemia is 50%; in the experiment on RPMI-8226 leukemia it was 80.2%; in the experiment with OVCAR-8 ovarian it was 96.8%; in the experiment on OVCAR-5 ovarian, 110%; in the experiment with OVCAR-4 ovarian, 94.5%; with SK-OV-3 ovarian it was 118%. The growth was 73% with IGROV1 ovarian, 99.6% in the experiment with OVCAR-3 ovarian, 96.4% with HS 578T breast and 89.8% in the experiment on NCI/ADR-RES ovarian.
Turning to `OCC(Nc1ncnc2ccc(-c3cnc4cnccn34)cc12)c1ccccc1` (stereo not given), the growth with SR leukemia was 73.5%; with RPMI-8226 leukemia, 62.5%; in the experiment with OVCAR-8 ovarian, 79.7%; in the experiment on OVCAR-5 ovarian, 83.8%; in the experiment with OVCAR-4 ovarian, 63.7%; with SK-OV-3 ovarian, 80.9%. For the same compound, the growth was 39.1% in the experiment on IGROV1 ovarian, 71.9% in the experiment with OVCAR-3 ovarian, 84.1% in the experiment on HS 578T breast and 90.3% in the experiment with NCI/ADR-RES ovarian.
In the case of `Cn1c(SCC(=O)c2ccc(Br)cc2)nc2ccccc2c1=O`, the growth in the experiment with SR leukemia was 89.6%; in the experiment with RPMI-8226 leukemia it was 77.7%; in the experiment on OVCAR-8 ovarian it was 96.8%; in the experiment on OVCAR-5 ovarian, 106%; in the experiment on OVCAR-4 ovarian, 81.8%; in the experiment on SK-OV-3 ovarian, 98.9%. Besides, the growth is 90.5% in the experiment with IGROV1 ovarian, 102% in the experiment with OVCAR-3 ovarian, 102% with HS 578T breast and 96.5% in the experiment with NCI/ADR-RES ovarian.
As for `Oc1[nH]c2ccc(Cl)cc2c1N=Nc1nc(N=Nc2c(O)[nH]c3ccc(Cl)cc23)nc(N2CCOCC2)n1`, the growth with SR leukemia was 29.2%; in the experiment with RPMI-8226 leukemia, 36.4%; in the experiment with OVCAR-8 ovarian, 50.1%; in the experiment on OVCAR-5 ovarian, 95.1%; with OVCAR-4 ovarian it was 78.7%; with SK-OV-3 ovarian, 55.5%. In addition, the growth in the experiment with IGROV1 ovarian was 55%; in the experiment on OVCAR-3 ovarian it was 52.7%; with HS 578T breast it was -7.82% (active); with NCI/ADR-RES ovarian it was 98.1%.
Turning to `CCN(CC)CCOc1ccc(C(=C(C)c2ccc(OC)cc2)c2ccc(OCCN(CC)CC)cc2)cc1`, the growth was -37.3% (active) in the experiment with SR leukemia; -43.7% (active) in the experiment on RPMI-8226 leukemia; 10% (active) in the experiment on OVCAR-8 ovarian; 18.8% with OVCAR-5 ovarian; -24.4% (active) in the experiment with OVCAR-4 ovarian; 96.4% with SK-OV-3 ovarian. In addition, the growth in the experiment on IGROV1 ovarian is 0.0725% (active); in the experiment on OVCAR-3 ovarian, -4.04% (active); in the experiment on HS 578T breast, -21.8% (active); in the experiment on NCI/ADR-RES ovarian it was 25.3%.
`CN1CCN(c2ccc(Nc3nc(NCCCNS(=O)(=O)c4cccc5ccccc45)c4sccc4n3)cc2)CC1`: the growth is 4.12% (active) with SR leukemia; -2.5% (active) with RPMI-8226 leukemia; 5.7% (active) in the experiment with OVCAR-8 ovarian; 10.8% in the experiment with OVCAR-5 ovarian; -35.6% (active) in the experiment with OVCAR-4 ovarian; -18% (active) with SK-OV-3 ovarian. Besides, the growth in the experiment on IGROV1 ovarian was 6.32% (active); in the experiment on OVCAR-3 ovarian it was -62.7% (active); in the experiment on HS 578T breast, -25% (active); in the experiment with NCI/ADR-RES ovarian, 13.5%.
Take `CCCCCCOC(=O)c1cc(-c2ccc(F)cc2)nc2ccccc12`: the growth in the experiment with SR leukemia was 107%; in the experiment with RPMI-8226 leukemia, 110%; in the experiment on OVCAR-8 ovarian, 98.1%; in the experiment with OVCAR-5 ovarian, 102%; with OVCAR-4 ovarian, 101%; with SK-OV-3 ovarian, 87.4%. Further, the growth is 88.3% in the experiment with IGROV1 ovarian, 104% with OVCAR-3 ovarian, 94.1% in the experiment on HS 578T breast and 96.1% in the experiment with NCI/ADR-RES ovarian.
Consider `Cc1ccc2c(n1)C(=O)C(Cl)=C(Nc1ccc(C(C)C)cc1)C2=O`, for which the growth with SR leukemia is 3.93% (active); in the experiment on RPMI-8226 leukemia it was -21.7% (active); in the experiment on OVCAR-8 ovarian, 8.76% (active); in the experiment with OVCAR-5 ovarian, 103%; in the experiment on OVCAR-4 ovarian, -74% (active); with SK-OV-3 ovarian, 106%. Further, the growth in the experiment with IGROV1 ovarian is -53% (active); in the experiment on OVCAR-3 ovarian, -55.7% (active); in the experiment on HS 578T breast, 55.6%; in the experiment on NCI/ADR-RES ovarian, 49.9%.
As to `Cc1nc(/N=C(N)/N=C(\N)c2cccc(Br)c2)sc1C`, the growth with SR leukemia is 35.6%; in the experiment with RPMI-8226 leukemia it was 55.1%; in the experiment on OVCAR-8 ovarian, 58.2%; with OVCAR-5 ovarian it was 71.1%; in the experiment with OVCAR-4 ovarian, 87.3%; in the experiment with SK-OV-3 ovarian, 67.8%. Also, the growth is 52.3% with IGROV1 ovarian, 47.2% in the experiment with OVCAR-3 ovarian, 73.1% in the experiment with HS 578T breast and 36.1% with NCI/ADR-RES ovarian.
